Screens from PubChem BioAssay.
dFosB activator = activators of delta FosB homodimer, primary screen, biochemical, fluorescence polarization, TAMRA-CDK5 oligo, single point | hit rate 0.99% among 340,000 | purified delta FosB; percent of positive-control signal above neutral wells | activation, % at 25 µM | AID 493131, 2011;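 active = mean activation above about 17%, with every replicate also reaching it, limit read from the data, passing the limit was not always enough; inconclusive = only one of the two conditions met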
HMGR II inh = inhibitors of E. faecalis class II HMGR, primary screen, biochemical, Enterococcus faecalis | HMG-CoA reductase (Enterococcus faecalis, mvaE) | purified E. faecalis HMGR, NADPH absorbance 340 nm kinetic | inhibition, % at 10 µM | hit rate 0.41% among 190,000;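 active = inhibition above a set limit, the median over all tested compounds plus 3 SD, cut at about 9.5% in these data; inconclusive = no clear call, values can overlap the other calls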;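 note: enzyme runs in reverse so mevalonate oxidation gives rising NADPH absorbance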
14-3-3 Bad PPI = inhibitors of 14-3-3 zeta/Bad binding, primary screen, biochemical, TR-FRET, bovine 14-3-3 zeta; TR-FRET 14-3-3zeta/Dy647-pBad peptide displacement, 1 h; inhibition, % at 21.7 µM; hit rate 0.71% among 220,000;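 active = inhibition above about 70%, limit read from the data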
p47phox inh = p47phox/p22phox peptide binding inhibitors, primary screen, biochemical, uHTS, NADPH oxidase regulatory subunit. fluorescence polarization, 2 h. inhibition, % at 24.7 µM. hit rate 0.53% among 220,000. Neutrophil cytosol factor 1 (Homo sapiens), P14598. AID 1274, 2008;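 active = inhibition above about 30%, limit read from the data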
Target sequence (P14598 whole entry, looked up): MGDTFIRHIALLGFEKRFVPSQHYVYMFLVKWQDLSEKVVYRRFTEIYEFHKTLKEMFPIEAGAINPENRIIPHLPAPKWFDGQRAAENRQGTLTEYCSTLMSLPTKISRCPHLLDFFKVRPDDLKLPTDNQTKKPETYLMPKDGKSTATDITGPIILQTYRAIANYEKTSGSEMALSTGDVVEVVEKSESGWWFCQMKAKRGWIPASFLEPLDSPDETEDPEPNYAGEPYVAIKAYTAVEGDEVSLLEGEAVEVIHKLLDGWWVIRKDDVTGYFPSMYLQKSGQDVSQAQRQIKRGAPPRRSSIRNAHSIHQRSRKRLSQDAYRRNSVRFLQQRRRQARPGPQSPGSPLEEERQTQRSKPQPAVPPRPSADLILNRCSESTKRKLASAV
Large screens that a line does not name were inactive; [ ] = dose if it differs, or a comment. Only some compounds are listed: those with a hit (about 1.9% of all), similar ones and a draw of the others.

C[n+]1ccccc1/C=C/c1ccccc1Cl	none (no result: HMGR II inh, 14-3-3 Bad PPI, p47phox inh)
CCN(CC)CCNc1nc2cc(OC)c(OC)cc2c2nc(-c3ccccc3)nn12	dFosB activator 151.3
O=C(Oc1cccc(C(=S)N2CCOCC2)c1)c1ccccc1	none (no result: HMGR II inh, 14-3-3 Bad PPI, p47phox inh)
Cc1occc1C(=O)Nc1ccc([N+](=O)[O-])cc1Br	none (no result: HMGR II inh, 14-3-3 Bad PPI, p47phox inh)
CC(C)(CO)NC(=O)CC1C(=O)NCCN1CC(c1ccccc1)c1ccccc1 (stereo not drawn)	HMGR II inh 10
Oc1c(N=Nc2ccc(F)cc2)ccc2ccccc12	none (no result: HMGR II inh, 14-3-3 Bad PPI, p47phox inh)
Cc1noc(C)c1C(=O)OCC(=O)N(C)C1(C#N)CCCCC1	none (no result: HMGR II inh, 14-3-3 Bad PPI, p47phox inh)
COc1ccc(OC)c(Nc2nc(NCc3ccco3)c3ccccc3n2)c1	dFosB activator 53 (no result: HMGR II inh, 14-3-3 Bad PPI, p47phox inh)
CN(C)C(CNC(C(=O)Nc1ccc(F)cc1)c1ccccc1)c1ccccc1 (stereo not drawn)	none (no result: HMGR II inh, 14-3-3 Bad PPI, p47phox inh)
CC(C)NC(=O)C(C)N1CCN(S(=O)(=O)c2ccc3ccccc3c2)CC1 (stereo not drawn)	none (no result: HMGR II inh, 14-3-3 Bad PPI, p47phox inh)
CC1CN(c2ccc([N+](=O)[O-])c(NCCOc3ccc(Cl)cc3)c2)CC(C)N1 (stereo not drawn)	dFosB activator 37 (no result: HMGR II inh, 14-3-3 Bad PPI, p47phox inh)
COC(=O)C1=C(C)N(CCc2ccc(OC)cc2)C(=O)C1	p47phox inh 92
CC(C)(C)c1cc(CN2CCCC(O)C2)c(O)c(C(C)(C)C)c1 (stereo not drawn)	14-3-3 Bad PPI 73
CS(=O)(=O)N(CC(=O)N1CCN(c2ccccc2)CC1)c1cccc(Br)c1	p47phox inh 35
O=C(NCc1cccc(Cl)c1)c1ccc(-c2csnn2)cc1	p47phox inh 116 (no result: HMGR II inh)
CC(Sc1nnc(COc2ccc(Cl)cc2)n1Cc1ccco1)C(=O)N1CCNC1=O (stereo not drawn)	none (no result: HMGR II inh, 14-3-3 Bad PPI, p47phox inh)
CSc1nnc2c3cc(C)ccc3n(Cc3ccccc3)c2n1	dFosB activator inconclusive, 14-3-3 Bad PPI 88[fluorescence artefact?]
CC(C)Cc1ccc(C(C)C(=O)Nc2ncccn2)cc1 (stereo not drawn)	none
CCOc1ccc(S(=O)(=O)NCCOC)cc1C	14-3-3 Bad PPI 72.9
CS(=O)(=O)N1CCN(c2ccccc2NC(=S)NC(=O)c2ccccc2[N+](=O)[O-])CC1	none
CCN(CC)c1ccc(/C=N/NC(=O)Cc2nnc(NC(=O)Nc3ccccc3)s2)cc1	dFosB activator 25.4
CCOc1ccc(-c2nnc(SCC(=O)Nc3ccc4c(c3)c3ccccc3n4CC)n2N)cc1	14-3-3 Bad PPI 73
Cc1ccc(OCC(=O)NNC(=O)c2ccc(NC(=O)C3CC3)cc2)c(C)c1	dFosB activator 34 (no result: HMGR II inh, 14-3-3 Bad PPI, p47phox inh)
O=C(CC1SCCNC1=O)Nc1ccc(F)c(Cl)c1 (stereo not drawn)	HMGR II inh 16
CCOC(=O)N1CCN(c2nnc(-c3ccccc3)c3ccccc23)CC1	none (no result: HMGR II inh, 14-3-3 Bad PPI, p47phox inh)
c1cc2c3c(cccc3c1)NC1(CCCCCC1)N2	dFosB activator 23
Cc1cc(/C=c2/sc3nc4ccccc4n3c2=O)c(C)n1-c1ccccn1	none
Cc1ccc(C(=O)NC(=S)Nc2cccc(-c3nc4ccccc4s3)c2)cc1	HMGR II inh 10
Cc1ccc(CNC(=O)c2ccc(CN3CCOCC3)cc2)cc1	HMGR II inh 11, p47phox inh 37
CCN(CCN(C)C)C(=O)c1ccc2c(c1NCCO)C(=O)c1ccccc1C2=O	dFosB activator 20
O=S(=O)(c1cccs1)N1CN(Cc2ccccc2)c2nc3ccccc3nc21	none
Cc1c(/C=N/n2cnnc2)c2ccccc2n1C	14-3-3 Bad PPI 71[fluorescence artefact?]
O=C(c1cc(-c2ccncc2)nc2ccc(Cl)cc12)N1CCN(Cc2ccc3c(c2)OCO3)CC1	p47phox inh 48
O=C(N/N=C/c1cc([N+](=O)[O-])ccc1O)NC12CC3CC(CC(C3)C1)C2	none
C/C(CCN1CCc2nc(-c3ccccc3)c(-c3ccccc3)cc2C1)=N\O[C@@H](C)c1cn([C@H](CO)Cc2ccccc2)nn1	HMGR II inh 10.0 (no result: dFosB activator)
O=C(CSc1ncc(-c2ccccc2)[nH]1)Nc1cccc(O)c1	none
CN1CCN(/N=C/c2ccc(N(c3ccccc3)c3ccccc3)cc2)CC1	p47phox inh 46
CCCSc1nnc2n(-c3ccccc3OC)c(=O)c3c4c(sc3n12)CCC4	none
C[C@H](CO)N1C[C@H](C)[C@@H](CN(C)C(=O)Nc2ccc(C(F)(F)F)cc2)Oc2c(NC(=O)c3ccncc3)cccc2C1=O	none (no result: HMGR II inh, 14-3-3 Bad PPI, p47phox inh)
COc1cccc(N2CCN(CC(=O)NC(=O)NCc3ccco3)CC2)c1	none
COc1cc(/C=c2\sc3nc(-c4ccncc4)nn3c2=O)ccc1OC(C)=O	none (no result: dFosB activator)
COc1ccc(-c2sc3ccccc3c2-c2ccc(OCCN(C)C)cc2)cc1	dFosB activator 25.2 (no result: HMGR II inh, 14-3-3 Bad PPI, p47phox inh)
Cc1ccc(C)c(CN2CCNC2=O)c1	p47phox inh 137
CCc1nnc(NC(=O)COC(=O)CN2C(=O)c3ccccc3C2=O)s1	none
CCS(=O)(=O)CCn1c([N+](=O)[O-])cnc1C	HMGR II inh 14
O=C(O)CCS(=O)(=O)c1cccc2cccnc12	none
Cc1ccc(N2C(=O)c3n[nH]c(C)c3C2c2ccccn2)cc1 (stereo not drawn)	p47phox inh 73
CCOC(=O)N1CCN(Cc2nc3cc(NC(=O)C(C)C)ccc3n2C)CC1	none (no result: HMGR II inh, 14-3-3 Bad PPI, p47phox inh)
